Hits are enriched below; roughly 4.6% of the tested compounds scored in any of these assays.
Marburg entry inh = Marburg virus entry inhibition. Potency, µM (titrated, usually from 37.8 µM), inactives show top-dose activity change, negative = inhibition, hits mostly inhibitors. AID 540276. Marburg virus pseudotyped entry inhibition, cell reporter. 300,000 tested, 1.8% active; calls by dose curve; tested in HEK293 cells
HCV inhibitor = inhibitors of hepatitis C virus infection. AID 651820. 340,000 tested, 3.4% active. Huh7.5.1 HCVcc-Cre infection, luciferase reporter, 44 h. Potency, µM (titrated, usually from 41.8 µM), without a hit: at the top dose activity change, negative = inhibition, most hits filed as inhibitors; active means well fitted inhibition curve with a large enough effect; inconclusive means small, poorly fitted or top-dose-only effect, or another doubt; inactive means no such curve, though single readings can be large or run the other way
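Antiviral activity was scored by luciferase reporter output from cells infected with HCVcc-Cre (~0.5 moi) in presence of compound, 44 h infection period, cells seeded 1,000/well 4 h prior.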
Vaccinia Venus = vaccinia inhibition (Venus reporter). Vaccinia virus Venus reporter expression, fluorescence. Potency, µM (top dose mostly 36.5 µM), for inactives: at the highest dose activity change, negative = inhibition, hits mostly inhibitors. 330,000 tested, 0.46% active; calls by dose curve; tested in A549 cells; further: nearly all actives have a fitted effect of over 30% in size
LASV entry inh = blocks Lassa virus binding to or entry into cells; Lassa virus pseudotype entry inhibition, cell reporter; Potency, µM (series often up to 37.9 µM), without a hit: top-dose activity change, negative = inhibition, usual class: inhibitors; 300,000 tested, 1.2% active; calls by dose curve; tested in HEK293 cells; further: nearly all actives have a fitted effect of over 50% in size
Vaccinia mCherry = vaccinia inhibition (mCherry reporter) | Vaccinia virus mCherry reporter infection, fluorescence | Potency, µM (titrated, usually from 36.5 µM), inactives show at the top dose activity change, negative = inhibition, hits mostly inhibitors | 310,000 tested, 0.63% active; calls by dose curve; tested in A549 cells; further: nearly all actives have a fitted effect of over 35% in size
Starred values were filed as active, the others as inactive; i = inactive; ? = inconclusive; . = no result given; [ ] = another dose, or the depositor's remark. On the % scale 0 is the no-effect control and ±100 the full control effect; potency means the concentration at half of the fitted maximal effect.

SMILES	Marburg entry inh	HCV inhibitor	Vaccinia Venus	LASV entry inh	Vaccinia mCherry
CC(C)(C)OC(=O)N1CCC(c2c(C(=O)NC3CCCCC3)cnn2-c2cccc(Cl)c2)CC1	.	.	-10.2%	-20.2%[46.1 µM]	-6.4%
O=C(C=Cc1cccc([N+](=O)[O-])c1)c1ccccc1	-27.2%[14.2 µM]	.	.	?	.
COc1ccc(S(=O)(=O)Nc2ccc(N3CCOCC3)cc2)cc1	.	9.3%	.	.	.
CCc1ccc(C2CC(=O)N(c3cccc(C(F)(F)F)c3)C3=C2C(=O)OC3)cc1 (centres undefined)	-21.6%[46.1 µM]	.	-1.5%	2.5%[46.1 µM]	9.8%
CN(Cc1ccccc1)c1nc2c(c(=O)n(C)c(=O)n2C)n1CCCc1ccccc1	?	?	-16.9%	12.6µM*	-14.6%
CCOC(=O)c1c(NC(=O)COC(=O)Cn2cnc3ccccc32)sc2c1CCC(C)C2 (centres undefined)	-8.8%	?	?	-13.8%	?
Cc1ccnn1C(C)C(=O)O (centres undefined)	4.2%[46.1 µM]	0.7%	-1.0%	0.0%	i
C=CCN1C(=O)C2CCCCC2n2nnc(C(=O)OCC)c21 (centres undefined)	10.5%	.	.	.	.
O=C(NCc1ccncc1)c1cnn(-c2ncc3c(n2)-c2ccccc2CC3)c1C1CC1	.	.	-7.8%	.	i
COC[C@H]1O[C@H](c2ccccc2)C=C[C@H]1OCc1cccc(Br)c1	-14.9%[14.2 µM]	.	.	.	.
O=C(CC1(O)C(=O)Nc2ccccc21)c1ccccc1O (centres undefined)	7.0%	9.5%	-19.2%	-5.4%	.
COc1cccc(OC)c1OCCNC[C@@H]1CSc2ccccc2O1	25.9µM*	.	.	.	.
N/C(=N\OC(=O)/C=C/c1ccccc1Cl)c1ccccn1	9.2µM*	4.2%	.	-23.1%	.
CCN(CC(=O)Nc1cc(S(=O)(=O)N2CCOCC2)ccc1Cl)Cc1ccccc1	.	7.94µM*	.	.	.
CC1CCCCC1NC(=O)COC(=O)c1ccc2c(c1Cl)C(=O)c1ccccc1C2=O (centres undefined)	?	25.1µM*	.	-12.9%	.
COc1ccc(CN(C)CC2CCCN(CCc3ccccc3C)C2)cc1O (centres undefined)	8.91µM*	?	-25.9%	?	-13.0%
O=C(NC1CCCC1)c1cnn2c1NC(=C1CC1)C=C2C(F)F	.	.	-29.6%	.	-21.8%
COC(=O)N1C(=O)[C@](c2ccccc2)(C(C)C)N1C(=O)OC	.	13.3%	-26.3%	.	?
Cc1ccc(C)c(NC(=O)Cn2cc(S(=O)(=O)N3CCCC3)c(S(=O)(=O)N3CCCC3)c2)c1	.	.	-8.5%	20.3%[46.1 µM]	-6.7%
CCC(C)(C)C1CCc2c(sc(NC(=O)c3ccoc3C)c2C(N)=O)C1 (centres undefined)	-8.2%	9.6%	-10.6%	2.8%	-4.5%
CCOC(=O)c1c(/N=C/N(C)C)sc(C=O)c1-c1ccccc1	-8.1%[46.1 µM]	-10.6%	16.3%	8.4%	i
CSc1nnc(CCNC(=O)c2ccccc2C(F)(F)F)n1-c1ccc(F)cc1	.	.	7.8%	.	-5.1%
COc1cccc(/C=C/c2ccc3ccccc3[n+]2C)c1OC	.	.	-12.3%	.	-29.4%
C#CCOCCOCCOCCNc1nc(N2CCN(C(=O)CCCCCCCCCCNC(=O)Cn3cc(CCCCCN)nn3)CC2)nc(N2CCN(C(=O)CCCCCCCCCCNC(=O)[C@H](CO)n3cc(CCCCCN)nn3)CC2)n1	.	31.6µM*	?	.	i
Cn1c2c(c(=O)n(C)c1=O)[C@](NC(=O)c1cccs1)(C(F)(F)F)C(=O)N2	14.0%	.	.	.	.
SMILES	Marburg entry inh	HCV inhibitor	Vaccinia Venus	LASV entry inh	Vaccinia mCherry
CC(C)(C)C(=O)O/N=C(\N)Cc1ccc(-c2csnn2)cc1	8.91µM*	17.3%	-14.4%	?	i
Ic1ccc(Nc2nc(NCCN3CCOCC3)nc(N3CCCC3)n2)cc1	.	.	-20.4%	.	-23.8%
c1ccc2c(c1)nc(N1CCCCC1)c1ccccc12	?	?	-3.6%	-2.7%	i
Cc1ccc(-c2cnn(-c3cccc(C(F)(F)F)c3)c2N)cc1	11.8%	11.2µM*	.	24.1%	.
COC(=O)c1c(C)[nH]c(C(=O)OCC(=O)c2c(N)n(CC(C)C)c(=O)n(C)c2=O)c1C	?	3.98µM*	-8.7%	?	i
COc1ccc(OC)c(C2=Nn3c(nnc3-c3cccc(OC(C)C)c3)SC2)c1	?	10µM*	.	?	.
CC(O)CNCCOc1ccccc1OCc1ccccc1 (centres undefined)	?	-8.8%	-17.0%	6.6%	-8.5%
CCN(CC)C(=O)Cn1c(=O)c2ccccc2n2c(=S)sc(-c3cccc(C)c3)c12	-4.5%	0.562µM*	-19.1%	-5.1%	i
Cc1ccc(NC(=O)C(c2ccccc2)N(C)C)cc1Cl (centres undefined)	11.2µM*	2.4%	-13.6%	?	i
COC(=O)c1cc2c(ccn2-c2ccc(F)cc2)n1Cc1ccc(OC)cc1	1.9%	?	-9.3%	-2.6%	-14.3%
CC(C)(C)c1ccc(C(=O)N/N=C/c2cccc(Cl)c2)cc1	-23.3%	7.08µM*	.	-14.3%	.
CC(C)c1ccc(NC(=O)c2cccc3c2C(=O)N(C2CCCCC2)C3)cc1	-0.1%[46.1 µM]	.	-76.5%	18.3%[46.1 µM]	?
CCCCCCN1C[C@H](O)[C@@H](n2cc(C3CC3)nn2)C[C@H]1c1ccccc1	.	.	.	-1.7%[46.1 µM]	.
O=C(C[N+]12CN3CN(CN(C3)C1)C2)c1ccc(I)cc1	.	.	-18.0%	.	i
c1ccc2c(N3CCCCC3)nc(N3CCCC3)nc2c1	?	3.16µM*	.	?	.
Cc1ccc(-n2c(-c3ccccc3)c[n+]3c2CCc2ccccc2-3)c(C)c1	?	?	?	1µM*	?
O=C(Cc1cccc(C(F)(F)F)c1)Nc1ccc(S(=O)(=O)N2CCCC2)cc1	?	?	-19.9%	-27.2%	?
O=C(Oc1c(CN2CCOCC2)cc(Cl)c2cccnc12)c1ccc(F)cc1	10.3µM*	10µM*	.	?	.
Cc1ccc(C(=O)N2CCN(c3ccc(NC(=O)COc4ccccc4C)cc3)CC2)cc1	?	11.2µM*	?	?	?
CC(=O)OC[C@H]1O[C@H](C#Cc2ccc(C)cc2C)C=C[C@@H]1OC(C)=O	-2.3%[14.2 µM]	.	.	.	.
c1ccc2c(c1)CCc1ccccc1C2=C1CCNCC1	.	-23.5%	.	.	.
Fc1ccc(-c2cc(C(F)(F)F)nc(NCC3CCCO3)n2)cc1 (centres undefined)	5.0%	10µM*	-23.6%	-7.3%	.
OCCNCc1c(OCc2ccc(Cl)cc2)ccc2ccccc12	5.62µM*	11.2µM*	-18.9%	?	-36.6%
N#Cc1ccc(C23OCCN2CCn2nc4ccccc4c23)cc1 (centres undefined)	.	3.98µM*	-9.4%	.	-2.8%
COCCNC(=O)c1c(N)n(-c2ccccc2)c2nc3ccccc3nc12	-29.9%	?	-17.1%	-5.7%	-21.4%
O=C(Nc1ncc(S(=O)(=O)c2ccc([N+](=O)[O-])cc2)s1)c1ccccc1F	.	-16.9%	2.1%[7.34 µM]	.	-7.8%[7.34 µM]
